From PubChem BioAssay (NCI)
Where “and” joins values, the source holds several entries; their conditions need not be identical. Equal entries are not always repeated. Compounds without any hit were thinned out: in the full panel of roughly 83,000, 20% have a hit.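 Step 1: grow cells in 96-well plates. Step 2: add test compound at a single concentration. Step 3: incubate 48 h. Step 4: record percent growth.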 Calls of active or inactive are those of the source. Rule for the calls: active = growth percent below 10; inactive = the rest.

How the values were obtained:
Assay in all cases: NCI-60 one-dose screen, 48 h (100 = growth as untreated, 0 = no growth, -100 = all killed)
Conditions in all cases: 10 µM unless noted
NCI-H23 lung = test system: NCI-H23 lung
NCI-H226 lung = test system: NCI-H226 lung
NCI-H322M lung = test system: NCI-H322M lung
HOP-62 NSCLC = test system: HOP-62 NSCLC
NCI-H460 lung = test system: NCI-H460 lung
HOP-92 NSCLC = test system: HOP-92 NSCLC
786-0 renal = test system: 786-0 renal
COLO 205 colon = test system: COLO 205 colon
DU-145 prostate = test system: DU-145 prostate
K-562 leukemia = test system: K-562 leukemia
MALME-3M melanoma = test system: MALME-3M melanoma
MDA-MB-231 breast = test system: MDA-MB-231 breast
RXF 393 renal = test system: RXF 393 renal
SF-268 CNS = test system: SF-268 CNS
SF-295 CNS = test system: SF-295 CNS
SF-539 CNS = test system: SF-539 CNS
M14 melanoma = test system: M14 melanoma
NCI-H522 lung = test system: NCI-H522 lung
A549/ATCC NSCLC = test system: A549/ATCC NSCLC
UACC-257 melanoma = test system: UACC-257 melanoma

| Compound | growth (NCI-H23 lung) | growth (NCI-H226 lung) | growth (NCI-H322M lung) | growth (HOP-62 NSCLC) | growth (NCI-H460 lung) | growth (HOP-92 NSCLC) | growth (786-0 renal) | growth (COLO 205 colon) | growth (DU-145 prostate) | growth (K-562 leukemia) | growth (MALME-3M melanoma) | growth (MDA-MB-231 breast) | growth (RXF 393 renal) | growth (SF-268 CNS) | growth (SF-295 CNS) | growth (SF-539 CNS) | growth (M14 melanoma) | growth (NCI-H522 lung) | growth (A549/ATCC NSCLC) | growth (UACC-257 melanoma) |
| --- | --- | --- | --- | --- | --- | --- | --- | --- | --- | --- | --- | --- | --- | --- | --- | --- | --- | --- | --- | --- |
| CCOC(=O)C(CNc1ccccc1)C(=O)OCC | 100% (inactive) | 95.2% (inactive) | 105% (inactive) | 90.1% (inactive) | 103% (inactive) | 85.6% (inactive) | 100% (inactive) | 106% (inactive) | 109% (inactive) | 100% (inactive) | 115% (inactive) | 103% (inactive) | 98.4% (inactive) | 100% (inactive) | 101% (inactive) | 101% (inactive) | 109% (inactive) | – | – | – |
| O=C(CN1CCOCC1)N1CCOCC1 | 110% (inactive) and 104% (inactive) | 105% (inactive) and 113% (inactive) | 92% (inactive) and 110% (inactive) | 106% (inactive) and 112% (inactive) | – | 75.3% (inactive) | 102% (inactive) and 108% (inactive) | 115% (inactive) and 105% (inactive) | 120% (inactive) and 117% (inactive) | 102% (inactive) and 108% (inactive) | 90.6% (inactive) | 108% (inactive) and 98.1% (inactive) | 126% (inactive) and 119% (inactive) | 108% (inactive) and 115% (inactive) | 113% (inactive) and 104% (inactive) | 111% (inactive) and 101% (inactive) | 97.4% (inactive) and 106% (inactive) | 75.3% (inactive) and 101% (inactive) | 103% (inactive) | 107% (inactive) and 106% (inactive) |
| CC(C)Oc1ccc2cc(-c3nn(CC4CCNCC4)c4ncnc(N)c34)ccc2c1 | 67.3% (inactive) and 42.6% (inactive) | 97.6% (inactive) and 63.7% (inactive) | 89.8% (inactive) and 53.9% (inactive) | 79.8% (inactive) and 53.2% (inactive) | – | 66.1% (inactive) and -1.47% (active) | 89.3% (inactive) and -32.9% (active) | 74.4% (inactive) and -47.7% (active) | 107% (inactive) and 40.4% (inactive) | 43.1% (inactive) and -68.4% (active) | 73.7% (inactive) and -77.1% (active) | 60.5% (inactive) and -42.9% (active) | 39.3% (inactive) and -73.3% (active) | 88.4% (inactive) and 1.08% (active) | 97.8% (inactive) and -54.6% (active) | 73.1% (inactive) and -83.1% (active) | 5.7% (active) and -84.7% (active) | 87.2% (inactive) and -28% (active) | 80.1% (inactive) and 16.9% (inactive) | -81.8% (active) |
| Clc1nc(Oc2ccccc2)nc(-c2cn(-c3ccccc3)c3ccccc23)n1 | 14.5% (inactive) | 80.2% (inactive) | 93.5% (inactive) | 101% (inactive) | – | -40.8% (active) | 101% (inactive) | 98.1% (inactive) | 76.7% (inactive) | 36.9% (inactive) | 85.7% (inactive) | 40% (inactive) | 42.9% (inactive) | 28.3% (inactive) | 86.2% (inactive) | 91.1% (inactive) | 71.1% (inactive) | 111% (inactive) | 102% (inactive) | 93.6% (inactive) |
| NC(=O)NO | 102% (inactive) and 62.3% (inactive) | 106% (inactive) and 74.1% (inactive) | 107% (inactive) and 77.1% (inactive) | 109% (inactive) and 73.2% (inactive) | – | 101% (inactive) and 60.6% (inactive) | 103% (inactive) and 59.7% (inactive) | 118% (inactive) and 87.4% (inactive) | 110% (inactive) and 56.7% (inactive) | 113% (inactive) and 77% (inactive) | 102% (inactive) and 57.8% (inactive) | 98.8% (inactive) and 84.4% (inactive) | 116% (inactive) and 25.5% (inactive) | 102% (inactive) and 70.4% (inactive) | 99.4% (inactive) and 50.3% (inactive) | 104% (inactive) and 47.4% (inactive) | 104% (inactive) | 98.7% (inactive) and 82.7% (inactive) | 94.8% (inactive) and 53.4% (inactive) | 102% (inactive) and 44% (inactive) |
| Cc1nnc(NC/C=C/c2ccccc2)s1 | 98.5% (inactive) and 2.04% (active) | 106% (inactive) and 102% (inactive) | 88.5% (inactive) and 112% (inactive) | 88.7% (inactive) and 111% (inactive) | – | 91.3% (inactive) and 91.5% (inactive) | 100% (inactive) and 102% (inactive) | 110% (inactive) and 113% (inactive) | 104% (inactive) and 106% (inactive) | 87.9% (inactive) and 94.2% (inactive) | 99.6% (inactive) | 105% (inactive) and 120% (inactive) | 102% (inactive) | 102% (inactive) and 97.3% (inactive) | 99.7% (inactive) | 109% (inactive) and 101% (inactive) | 101% (inactive) and 104% (inactive) | 112% (inactive) | 101% (inactive) | 96.9% (inactive) |
| c1ccc2c(CC3=NCCN3)cccc2c1 | 96.3% (inactive) and 98.5% (inactive) | 91.4% (inactive) and 100% (inactive) | 98.1% (inactive) and 115% (inactive) | 112% (inactive) and 98.8% (inactive) | – | 82.3% (inactive) and 87.7% (inactive) | 98.3% (inactive) and 99.9% (inactive) | 113% (inactive) and 112% (inactive) | 123% (inactive) and 114% (inactive) | 115% (inactive) and 107% (inactive) | 104% (inactive) and 113% (inactive) | 105% (inactive) and 109% (inactive) | 105% (inactive) and 102% (inactive) | 114% (inactive) and 109% (inactive) | 94.3% (inactive) and 100% (inactive) | 102% (inactive) and 95.8% (inactive) | 97.1% (inactive) and 99.3% (inactive) | 103% (inactive) and 90% (inactive) | 97.6% (inactive) and 93.8% (inactive) | 101% (inactive) and 97.1% (inactive) |
| CN1CCN(c2ccc3nc(-c4c(N)c5c(F)cccc5[nH]c4=O)[nH]c3c2)CC1 | 27.9% (inactive) and 34.1% (inactive) | 54.8% (inactive) and 71.3% (inactive) | 52.4% (inactive) and 61.6% (inactive) | 23.4% (inactive) and 24.6% (inactive) | 6.56% (active) and 7.99% (active) | 43.9% (inactive) and 44.5% (inactive) | 38.1% (inactive) and 24.8% (inactive) | 5.09% (active) and 26.8% (inactive) | 33.5% (inactive) and 29.3% (inactive) | -26.6% (active) and -24.4% (active) | 7.87% (active) and -13.5% (active) | 42.4% (inactive) and 52.5% (inactive) | -1.36% (active) and 26.3% (inactive) | 44.7% (inactive) and 48.9% (inactive) | 56.6% (inactive) and 71.6% (inactive) | 6.28% (active) and 11.5% (inactive) | -25.3% (active) and 2.34% (active) | 18.5% (inactive) and 53.8% (inactive) | – | -59.4% (active) and -18.1% (active) |
| Oc1nc(NCCc2ccccc2)sc1/C=C1\C=Nc2ncccc21 | 2.96% (active) and 9.1% (active) | 22.4% (inactive) and 3.3% (active) | 19.6% (inactive) and 5.21% (active) | -2.98% (active) and 19.9% (inactive) | – | 11.8% (inactive) and -9.73% (active) | 19.7% (inactive) and 9.01% (active) | -6.84% (active) and 4.78% (active) | 15.3% (inactive) and 20.7% (inactive) | 28.5% (inactive) and 29.9% (inactive) | 44.8% (inactive) and 30.6% (inactive) | 25.9% (inactive) and 25.5% (inactive) | -30.1% (active) and -20.2% (active) | 8.87% (active) and 10.4% (inactive) | 18.7% (inactive) and 22.6% (inactive) | -37.2% (active) and 0.397% (active) | – | 4.33% (active) and 26.6% (inactive) | 8.14% (active) and 19.1% (inactive) | -1.71% (active) and 14.6% (inactive) |
